# Source: the supplement of paper PMC8728848
# Shown is part of a subset that was picked to be rich in the strongest signals.
# B1: Gal 2 (Canis lupus) (protein)
# chain: MSGKFEVMNMDMKLGGTLKIKGKIAGDADGFVINLGQGSDKLNLHFNPRFHESVIVCNSRNWGQEQRDKHMCFSPGSEVKFTVTFENDGFKVKLPDGHQLTFPNRLGHSHLSYLGVQGGLKVSSFKIE
# B2: Ficolin B (Rattus norvegicus), P57756 (protein)
# chain: MVLGSAALFVLSLCVTELTLHAADTCPEVKVLDLEGSNKLTILQGCPGLPGALGPKGEAGAKGDRGESGLPGHPGKAGPTGPKGDRGEKGVRGEKGDTGPSQSCATGPRTCKELLTRGYFLTGWYTIYLPDCRPLTVLCDMDTDGGGWTVFQRRIDGTVDFFRDWTSYKQGFGSQLGEFWLGNDNIHALTTQGTNELRVDLADFDGNHDFAKYSSFQIQGEAEKYKLILGNFLGGGAGDSLTSQNNMLFSTKDQDNDQGSSNCAVRYHGAWWYSDCHTSNLNGLYLRGLHKSYANGVNWKSWKGYNYSYKVSEMKVRLI
# Legend:
# Test in all cases: glycan array binding signal (z-score within array); higher = stronger binding
# Settings in all cases: glycan notation: IUPAC condensed, linker removed
# [1] = biological target: Neu5Ac(a2-3)Gal(b1-4)GlcNAc(b1-3)Gal(b1-4)GlcNAc
# Summary of the method: (§1)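 The binding signal is a Z-score computed within each array and averaged over linkers. Arrays of the same protein sequence at different concentrations or buffers were also averaged together. Data originate from 3228 arrays in the Consortium for Functional Glycomics database, kept only where the protein sequence was available.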
# [2] = biological target: Neu5Ac(a2-3)Gal(b1-4)[Fuc(a1-3)]GlcNAc(b1-3)GalNAc
# Summary of the method: as §1
# [3] = biological target: Neu5Ac(a2-6)Gal(b1-4)GlcNAc(b1-2)Man(a1-3)[Man(a1-6)]Man(b1-4)GlcNAc(b1-4)GlcNAc
# Summary of the method: as §1
# [4] = biological target: Neu5Ac(a2-6)Gal(b1-4)GlcNAc(b1-2)Man(a1-6)[GlcNAc(b1-2)Man(a1-3)]Man(b1-4)GlcNAc(b1-4)GlcNAc
# Summary of the method: as §1
# [5] = biological target: Neu5Ac(a2-6)Gal(b1-4)GlcNAc(b1-3)Gal(b1-4)GlcNAc(b1-3)Gal(b1-4)GlcNAc
# Summary of the method: as §1
# [6] = biological target: Neu5Ac(a2-6)Gal(b1-4)GlcNAc(b1-3)GalNAc
# Summary of the method: as §1
# [7] = biological target: Fuc(a1-2)Gal(b1-3)GalNAc(b1-4)[Neu5Ac(a2-3)]Gal(b1-4)Glc
# Summary of the method: as §1
# Fuc(a1-2)Gal(b1-3)GlcNAc = biological target: Fuc(a1-2)Gal(b1-3)GlcNAc
# Summary of the method: as §1
# Fuc(a1-2)Gal(b1-4)GlcNAc = biological target: Fuc(a1-2)Gal(b1-4)GlcNAc
# Summary of the method: as §1
# [8] = biological target: Fuc(a1-2)Gal(b1-4)[Fuc(a1-3)]GlcNAc(b1-3)Gal(b1-4)[Fuc(a1-3)]GlcNAc
# Summary of the method: as §1
# [9] = biological target: Fuc(a1-3)[Gal(b1-4)]GlcNAc(b1-2)Man(a1-3)[Fuc(a1-3)[Gal(b1-4)]GlcNAc(b1-2)Man(a1-6)]Man(b1-4)GlcNAc(b1-4)GlcNAc
# Summary of the method: as §1
# [10] = biological target: Gal(a1-4)Gal(b1-4)GlcNAc(b1-3)Gal(b1-4)Glc
# Summary of the method: as §1
# [11] = biological target: Gal(b1-4)GlcNAc(b1-3)[Gal(b1-4)GlcNAc(b1-6)]Gal(b1-4)GlcNAc
# Summary of the method: as §1
# [12] = biological target: Gal(b1-4)GlcNAc(b1-6)GalNAc
# Summary of the method: as §1
# Gal3S(b1-4)GlcNAc6S = biological target: Gal3S(b1-4)GlcNAc6S
# Summary of the method: as §1
# [13] = biological target: GalNAc(b1-3)Gal(a1-4)Gal(b1-4)GlcNAc
# Summary of the method: as §1
# [14] = biological target: GlcNAc(a1-3)Gal(b1-4)GlcNAc
# Summary of the method: as §1
# [15] = biological target: GlcNAc(a1-6)Gal(b1-4)GlcNAc
# Summary of the method: as §1
# Kdn(a2-6)Gal(b1-4)GlcNAc = biological target: Kdn(a2-6)Gal(b1-4)GlcNAc
# Summary of the method: as §1
# [16] = biological target: Man(a1-2)Man(a1-3)[Man(a1-2)Man(a1-6)]Man(a1-6)[Man(a1-2)Man(a1-2)Man(a1-3)]Man(b1-4)GlcNAc(b1-4)GlcNAc
# Summary of the method: as §1
# [17] = biological target: Man(a1-2)Man(a1-6)[Man(a1-3)]Man(a1-6)[Man(a1-2)Man(a1-2)Man(a1-3)]Man
# Summary of the method: as §1
# [18] = biological target: Man(a1-2)Man(a1-6)[Man(a1-3)]Man(a1-6)[Man(a1-2)Man(a1-2)Man(a1-3)]Man(b1-4)GlcNAc(b1-4)GlcNAc
# Summary of the method: as §1
# Man(a1-3)[Man(a1-6)]Man = biological target: Man(a1-3)[Man(a1-6)]Man
# Summary of the method: as §1
# [19] = biological target: Man(a1-3)[Man(a1-6)]Man(a1-6)[Man(a1-2)Man(a1-3)]Man(b1-4)GlcNAc(b1-4)GlcNAc
# Summary of the method: as §1
# [20] = biological target: Neu5Ac(a2-3)Gal(b1-3)[Neu5Ac(a2-3)Gal(b1-4)]GlcNAc
# Summary of the method: as §1
# [21] = biological target: Neu5Ac(a2-3)Gal(b1-4)GlcNAc(b1-2)Man(a1-3)[GlcNAc(b1-2)Man(b1-4)GlcNAc(b1-2)Man(a1-6)]Man(b1-4)GlcNAc(b1-4)GlcNAc
# Summary of the method: as §1
# [22] = biological target: Neu5Ac(a2-3)Gal(b1-4)GlcNAc(b1-3)GalNAc
# Summary of the method: as §1
# [23] = biological target: Neu5Ac(a2-3)Gal(b1-4)[Fuc(a1-3)]GlcNAc(b1-3)Gal
# Summary of the method: as §1
# [24] = biological target: Neu5Ac(a2-3)Gal(b1-4)[Fuc(a1-3)]GlcNAc(b1-6)[Neu5Ac(a2-3)Gal(b1-3)]GalNAc
# Summary of the method: as §1
# [25] = biological target: Neu5Ac(a2-6)Gal(b1-4)GlcNAc(b1-3)Gal(b1-3)GlcNAc
# Summary of the method: as §1
# [26] = biological target: Neu5Ac(a2-6)Gal(b1-4)GlcNAc(b1-3)Gal(b1-4)[Fuc(a1-3)]GlcNAc(b1-3)Gal(b1-4)[Fuc(a1-3)]GlcNAc
# Summary of the method: as §1
# Neu5Ac(a2-8)Neu5Ac = biological target: Neu5Ac(a2-8)Neu5Ac
# Summary of the method: as §1
# [27] = biological target: Neu5Ac(a2-8)Neu5Ac(a2-8)Neu5Ac
# Summary of the method: as §1
# [28] = biological target: Neu5Ac(b2-6)Gal(b1-4)GlcNAc
# Summary of the method: as §1
Binder,glycan array binding signal (z-score) [1],glycan array binding signal (z-score) [2],glycan array binding signal (z-score) [3],glycan array binding signal (z-score) [4],glycan array binding signal (z-score) [5],glycan array binding signal (z-score) [6],glycan array binding signal (z-score) [7],glycan array binding signal (z-score) (Fuc(a1-2)Gal(b1-3)GlcNAc),glycan array binding signal (z-score) (Fuc(a1-2)Gal(b1-4)GlcNAc),glycan array binding signal (z-score) [8],glycan array binding signal (z-score) [9],glycan array binding signal (z-score) [10],glycan array binding signal (z-score) [11],glycan array binding signal (z-score) [12],glycan array binding signal (z-score) (Gal3S(b1-4)GlcNAc6S),glycan array binding signal (z-score) [13],glycan array binding signal (z-score) [14],glycan array binding signal (z-score) [15],glycan array binding signal (z-score) (Kdn(a2-6)Gal(b1-4)GlcNAc),glycan array binding signal (z-score) [16],glycan array binding signal (z-score) [17],glycan array binding signal (z-score) [18],glycan array binding signal (z-score) (Man(a1-3)[Man(a1-6)]Man),glycan array binding signal (z-score) [19],glycan array binding signal (z-score) [20],glycan array binding signal (z-score) [21],glycan array binding signal (z-score) [22],glycan array binding signal (z-score) [23],glycan array binding signal (z-score) [24],glycan array binding signal (z-score) [25],glycan array binding signal (z-score) [26],glycan array binding signal (z-score) (Neu5Ac(a2-8)Neu5Ac),glycan array binding signal (z-score) [27],glycan array binding signal (z-score) [28]
B1,0.01,1.21,-0.076,-0.361,-0.293,0.102,–,–,–,–,–,–,–,–,–,–,–,–,–,–,–,–,–,–,–,–,–,–,–,–,–,–,–,–
B2,–,–,–,–,–,–,-0.165,-0.197,-0.192,-0.205,-0.214,-0.169,1.56,-0.085,-0.2,-0.2,-0.127,0.051,-0.209,-0.224,-0.212,-0.18,-0.166,-0.182,3.17,5.65,-0.192,0.01,0.019,0.054,-0.204,3.73,2.69,8.52
